# Bioassay records as filed in PubChem.
# The list is not random: actives were taken first. Their share in the collection is about 4.6%.
# AHR activator: AHR activators, primary screen, cell-based, luminescence, luciferase reporter, human. AHR-responsive luciferase reporter cells. activation, % at 5 µM. AID 2796, 2010. 320,000 tested, 2.5% active; in the data active = activation above about 47%;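 also: 0% = vehicle wells and 100% = reference agonist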
# HSF1 inhib: HSF1 inhibitors in luciferase reporter cells, primary screen, cell-based, NIH3T3, luminescence; NIH3T3-HGL HSE-luciferase, MG132-induced, luminescence 8 h; hits give low values; activity change, negative = inhibition, % at 7.5 µM (by protocol); 300,000 tested, 0.77% active;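 active = more than half of replicate wells show activity change below -50%, luminescence cut by over half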;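 also: luciferase reports HSF-1 transcriptional activity via heat shock element; 0% = median of DMSO wells and -100% = zero luminescence signal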
# HSF1 activator: HSF-1 activators, primary screen, NIH3T3-HGL cells, MG132 stress, luminescence, single point; NIH3T3-HGL HSF-1 luciferase reporter, 8 h; 100% = twice DMSO control signal; activation, % at 9 µM; 300,000 tested, 1.7% active;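 active = mean replicate activation of at least 50% with a set share of replicates each reaching 50%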;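 also: 0% = median of the neutral control wells and 100% = twice that signal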
# GAA850 FXN act: FXN promoter activators, primary screen, cell-based, luciferase luminescence, HEK293 lucGAA850; AID 540364, 2011; activation, % at 6 µM; HEK293 lucGAA850 FXN promoter luciferase reporter, 24 h; percent of 10 µM SAHA response; 360,000 tested, 0.56% active;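 active = activation above the average of all compounds screened plus 3 SD, cutoff fixed separately per campaign, cut at about 7.5% in these data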;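 also: 0% = DMSO wells and 100% = 10 µM SAHA wells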
# Active calls of the source: *; . = no result shown.
SMILES,AHR activator,HSF1 inhib,HSF1 activator,GAA850 FXN act
COC(=O)c1cc2c(C(F)(F)F)nn(C)c2s1,-0.9,-7.5,10.6,0.0
COCCNC(=S)NNC(=O)CSCc1ccc(Cl)cc1Cl,0.4,-6.6,4.8,0.1
COc1cc(OC)cc(-c2nnc(SCC(=O)N3CCOCC3)o2)c1,22.3,3.1,-7.1,0.5
CC(C)(C)OC(=O)N/N=C\C=C\c1ccc2c(c1)OCO2,36.2,34.6,55.7*,4.7
CCNC(=S)N(Cc1ccco1)Cc1cc2cc(OCC)ccc2[nH]c1=O,11.5,41.0,70.7*,4.8
Cc1ccc(N2CCN(C(=O)c3ccccc3Br)CC2)c(C)c1,3.2,-2.8,-5.2,1.9
Cc1ccc2c(c1)c(-c1ccccc1)nc1nncn12,52.8*,-4.4,-4.3,1.9
Cn1c(CNc2ccccc2)nc2ccccc21,64.8*,16.6,38.9,4.1
CCC1Oc2ccc(C)cc2N(CC(=O)NC2CCCCC2)C1=O (centres undefined),-2.5,6.0,12.3,0.8
Cn1c(CN2CCCCC2)nc2cc(NS(=O)(=O)c3ccc(Cl)cc3)ccc21,0.2,-0.5,10.8,-0.7
Cc1ccc2cc(CN(CC3CCCO3)C(=S)Nc3ccccc3)c(=O)[nH]c2c1C (centres undefined),51.2*,5.0,3.1,-5.9
O=C(c1cn(CC(=O)N2CCCCC2)c2ccccc12)C1CC1,6.2,37.7,61.6*,-1.1
CC1(C)C/C(=N\NC(=S)Nc2ccccc2F)c2cc(O)ccc2O1,60.1*,-15.7,-24.5,-3.5
Cc1ccc(C(=O)N/N=c2\oc3ccccc3cc2C(N)=O)cc1,22.8,7.6,-10.0,1.2
COc1cccc(/C=N/NC(=O)c2ccc(COc3ccc(Cl)cc3Cl)o2)c1,53.1*,.,.,-2.2
CCCNC(=O)NC1CCCc2ccccc21 (centres undefined),-1.4,1.3,-0.3,-1.5
Cn1c(=N)n(CC(=O)c2cccs2)c2ccccc21,49.4*,6.6,11.9,6.9
COc1cc(C2c3cc4c(cc3OC(N3CCCCC3)C2C)OCO4)cc(OC)c1O (centres undefined),.,.,.,-4.5
CCN(CC)C(=O)Nc1ccc(C(=O)OC)cc1,8.0,-1.8,14.2,-0.9
CC(=O)/C(=C/c1ccccc1)C(=O)Nc1ccccc1C,-1.5,31.0,54.7*,3.4
O=C(/C=C\Nc1ccccn1)c1ccccc1,42.8,-2.5,22.1,-3.6
Cn1ncc([N+](=O)[O-])c1C(=O)Nc1ccc(-c2ccccc2)cc1,72.6*,4.6,21.8,0.8
O=C(Nc1ccc(S(=O)(=O)NCC2CCCO2)cc1)c1cnccn1 (centres undefined),-0.4,-5.9,9.5,1.8
CC(C)(C)OC(=O)N/N=C/c1ccc(Br)cc1,19.0,18.0,52.8*,4.3
Cc1ccc(C)c(CNC(=O)Nc2ccccc2)c1,3.5,25.9,57.3*,4.6
SMILES,AHR activator,HSF1 inhib,HSF1 activator,GAA850 FXN act
COc1cccc(/C=N/NC(=O)c2cnn(-c3ccccc3)c2N)c1,68.2*,1.9,12.6,5.3
Nc1c(C(=O)N/N=C/c2ccc(Cl)cc2)cnn1-c1ccccc1,37.6,2.2,6.5,3.0
COc1ccccc1OCc1nc2ccccc2[nH]1,11.1,30.3,58.2*,3.8
O=C(CN1C(=O)NC2(CCc3ccccc3C2)C1=O)NCC(F)(F)F (centres undefined),3.1,0.7,-4.3,0.6
Cn1c(=O)[nH]c(=O)c2c1nc(N1CCN(c3cccc(Cl)c3)CC1)n2CCCc1ccccc1,.,-9.4,0.5,.
Cc1noc2ncnc(Sc3ccc(Cl)cc3)c12,1.8,52.9,71.6*,0.1
CCN(C(=O)/C=C/c1ccc2c(c1)OCO2)c1ccccc1,70.1*,5.1,7.6,-1.4
CCOc1ccc(S(=O)(=O)Nc2ccccc2C(=O)NCC2CCCO2)cc1 (centres undefined),0.0,-1.0,-2.8,1.2
COc1ccc(NS(=O)(=O)c2ccc(C(=O)N3CCN(c4ccc(F)cc4)CC3)cc2)cc1,-1.0,.,.,-2.0
COc1cccc(/C=N/NC(=O)c2cccs2)c1,13.9,15.2,62.9*,5.3
CCn1c2ccccc2c2cc(NC(=O)CSc3nnc(-c4cccc(F)c4)o3)ccc21,59.0*,14.9,22.1,-2.1
COc1ccc(OC)c(S(=O)(=O)n2ccnc2C)c1,-1.0,-0.8,-17.9,0.3
